Results published in PubChem BioAssay.
Calls of active or inactive are those of the source.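 The calls were made as follows: active = inhibition above 20% together with a positive visual image hit; inconclusive = visual image hit but inhibition not above 20%; inactive = no visual image hit.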

Assay: inhibitors of TNFa-induced NFkB p65 translocation, primary screen, imaging, HUVEC, MLSMR starter and 10KST1 sets (AID 438);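 also: compound added about 3h40 before a 20 min TNFalpha stimulation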;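 as to inhibition: signal is the nuclear over cytoplasmic p65 intensity ratio per well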
Conditions: HUVEC TNFa-induced p65 nuclear translocation; cell count: measured here: nuclei count (cytotoxicity indicator), at 2.08 µM; inhibition: at 2 µM, stronger effect = higher value, 0% TNFa-plus-vehicle, 100% no-TNFa wells
In the case of `Cc1ccc(S(=O)(=O)N2CCOCC2)cc1C(=O)Nc1ccc(-c2cn3ccsc3n2)cc1`, the cell count is reported as 614 and the inhibition is reported as -6.3% (inactive). For `Cc1ccc(S(=O)(=O)NCCc2ccncc2)cc1`, the inhibition was -1.9% (inactive) and the cell count was 560. For `O=C(NCc1ccco1)C1Cc2ccccc2CN1S(=O)(=O)c1ccccc1F` (stereo not drawn), the cell count was 654 and the inhibition was 7.7% (inactive). For `Cc1ccccc1NC(=O)c1c(F)c(F)c(F)c(F)c1F`, the inhibition was -6% (inactive) and the cell count was 490. In the case of `CC(C(=O)N1CC2(C)CC1CC(C)(C)C2)N1C(=O)c2ccccc2C1=O` (stereo not drawn), the inhibition is reported as 5.1% (inactive) and the cell count is reported as 239. For `O=c1c2c3nc4ccccc4nc3n(CC3CCCO3)c2ncn1CCc1ccccc1` (stereo not drawn), the inhibition was -3.2% (inactive) and the cell count was 440. In the case of `COC(=O)C1=C(C)NC(=O)C1(NC(=O)c1cccnc1)C(F)(F)F` (stereo not drawn), the inhibition is reported as -3.9% (inactive) and the cell count is reported as 609. In the case of `CCCn1c2ccccc2c2nnc(SCC(=O)OCC)nc21`, the cell count is reported as 412 and the inhibition is reported as -1.5% (inactive). For `O=C(Nc1ccc(Cl)cc1C(=O)Nc1ccncc1)c1ccco1`, the cell count was 393 and the inhibition was 2.1% (inactive). For `COCCOC(=O)C1=C(C)N=c2s/c(=C\c3cccs3)c(=O)n2C1c1cccs1` (stereo not drawn), the cell count was 331 and the inhibition was -4.7% (inactive). For `Cc1cc2ncc(C(=O)Nc3ccccc3)c(C)n2n1`, the inhibition was 4.2% (inactive) and the cell count was 376. For `Cn1c(SC/C=C/c2ccccc2)nnc1-c1cnccn1`, the inhibition was 1.1% (inactive) and the cell count was 630. For `CCn1c(=O)n(CC(=O)Nc2cc(OC)ccc2OC)c(=O)c2ccccc21`, the cell count was 696 and the inhibition was -1.6% (inactive). In the case of `CCOC(=O)COc1ccc(S(=O)(=O)N2CCc3ccccc3C2)cc1`, the cell count is reported as 447 and the inhibition is reported as 3.3% (inactive).
